Screening results deposited in PubChem BioAssay by Broad Institute.
FGF22 binding: shifts melting point of recombinant human FGF22; Q9HCT0; recombinant FGF22 thermal shift, SYPRO orange fluorescence; percent of sucrose octasulfate shift, DMSO zero; activity (Tm shift, normalised), % at 9.99 µM; hit rate 1.5% among 340,000; AID 651658;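 active = mean Tm shift, scaled 0 neutral to 100 positive control, at about 1.3% or above, every replicate too, limit read from the data; inconclusive = no clear call, values can overlap the other calls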
Target sequence (Q9HCT0 whole entry, looked up): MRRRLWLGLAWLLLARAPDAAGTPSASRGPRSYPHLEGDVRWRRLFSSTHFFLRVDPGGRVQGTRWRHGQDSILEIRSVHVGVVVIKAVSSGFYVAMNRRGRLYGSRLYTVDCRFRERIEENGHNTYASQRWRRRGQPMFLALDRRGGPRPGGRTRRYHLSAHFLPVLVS
CFTR F508del cor: CFTR F508del correction in bronchial cells. CFBE cells, YFP halide quenching; stimulated with forskolin plus potentiator P3; % fluorescence drop versus neutral controls. hit rate 0.36% among 350,000. activity (quench increase), % at 7.58 µM;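 active = mean added fluorescence quench of at least 8% versus neutral control, with both replicates also reaching 8%; inconclusive = only one of the mean or replicate conditions met; inactive = mean below 8% and not both replicates reaching 8%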;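 also: cells transiently co-express mutant CFTR-F508del with the halide-sensitive YFP; corrector assay measuring rescue of mutant channel to the surface after 24 h compound exposure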
Vif imaging: blocks HIV Vif function | HEK293T cells, Vif self-association by quenched fluorescence, imaging, 24 h | inhibition, % at 7.49 µM | hit rate 0.35% among 340,000; in the data active = inhibition above about 50%, passing the limit was not always enough; inconclusive = no clear call, values can overlap the other calls; inactive = below about 31%
* = called active by the depositor; ? = inconclusive; / = not tested or not shown. Hits are enriched below; roughly 1.7% of the tested compounds scored in any of these assays.

SMILES	FGF22 binding	CFTR F508del cor	Vif imaging
Cc1sc2nc(CN(Cc3ccccc3)C(=O)NC3CCCCC3)[nH]c(=O)c2c1C	/	/	7
Cc1ccc(C(=O)OCC(=O)NC(C)c2ccccc2)s1 (stereo not drawn)	0	5	2
CCCC(=O)NC(NC(=S)Nc1ccc(S(N)(=O)=O)cc1)C(Cl)(Cl)Cl (stereo not drawn)	/	/	1
CC1CCc2nc3ccc(S(=O)(=O)N4CCC(C(=O)NCc5ccccc5Cl)CC4)cc3c(C(=O)O)c2C1 (stereo not drawn)	0	-1	6
O=C(CCl)Nc1cn(-c2ccccc2)nc1-c1ccccc1	43*	-1	0
O=C(COc1ccc([N+](=O)[O-])cc1)Nc1ccc(S(=O)(=O)N2CCOCC2)cc1	0	-1	55*
CCOC(=O)c1nc(NCc2ccccc2)c2ccccc2n1	44*	0	-3
O=C(NCC[C@H]1CC[C@H](NC(=O)C2CCCCC2)[C@@H](CO)O1)c1cc(Cl)cc(Cl)c1	1	1	/
C[C@@H]1CN([C@@H](C)CO)C(=O)Cc2cc(NC(=O)CCC(F)(F)F)ccc2O[C@H]1CN(C)C(=O)Nc1cccc2ccccc12	/	2	/
NS(=O)(=O)c1ccc(CCNC(=O)C2CCN(C(=O)Nc3ccccc3)CC2)cc1	0	0	55*
CO[C@@H]1CN(C)C(=O)c2cc(NS(=O)(=O)c3ccc(-c4ccccc4)cc3)ccc2OC[C@@H](C)NC[C@@H]1C	0	-3	/
CCN1CCN(CC(O)COCc2cc(OC)c(OC)c(OC)c2)CC1 (stereo not drawn)	0	/	15
CC(C)NC(=O)NCC[C@H]1CC[C@@H](NC(=O)Nc2ccccc2)[C@H](CO)O1	0	-1	/
CC(=O)Nc1ccc(C(=O)CSc2nnnn2C)cc1	0	-3	-3
CN(C)C(=O)C[C@@H]1C=C[C@H](NS(=O)(=O)c2ccccc2)[C@@H](CO)O1	/	0	/
C[C@@H]1CN([C@@H](C)CO)C(=O)c2cc(-c3ccccc3)cnc2O[C@@H]1CN(C)Cc1ccccn1	-1	-1	/
CCCC(=O)Nc1ccc2c(c1)OC[C@H](C)N(C(=O)c1cnccn1)C[C@H](C)[C@H](OC)CN(C)C2=O	0	1	/
CC=Cc1ccc2n(c1=O)C[C@@H]1[C@@H](CO)[C@H](C(=O)NCC3CC3)[C@H]2N1S(=O)(=O)c1cn(C)cn1 (mixture of isomers)	0	0	/
CC(C)c1ccc(NC(=O)CNS(=O)(=O)c2ccc(F)cc2)cc1	43*	2	-6
COC(=O)C1=CN(c2ccc3c(c2)OCO3)C(N)=C(C#N)C1c1cccc(F)c1 (stereo not drawn)	0	11*	/
O=C(Nc1ccc2c(c1)[C@@H]1C[C@@H](CC(=O)N3CCCCC3)O[C@@H](CO)[C@@H]1O2)NC1CCCC1	0	2	/
COCC#Cc1cnc2c(c1)C(=O)N([C@H](C)CO)C[C@@H](C)[C@H](CN(C)C(=O)C1CCCCC1)O2	0	-1	/
COCC(=O)N1[C@H](C#N)[C@H](c2ccccc2-c2ccccc2F)[C@H]1CO	0	4	/
COc1ccc(/C=N/NC(=O)c2cccc(NC(C)=O)c2)c(OC)c1	43*	0	2
CC(C)Oc1ccc(C(=O)Nc2ccc(C(F)(F)F)n(C)c2=O)cc1	44*	-2	3
SMILES	FGF22 binding	CFTR F508del cor	Vif imaging
O=C(CNC(=O)c1ccc(Cl)cc1Cl)NCCCn1ccnc1	/	/	3
C[C@H](CO)N1C[C@H](C)[C@H](CN(C)Cc2ccc(Cl)c(Cl)c2)Oc2ccc(NC(=O)C3CCCCC3)cc2CC1=O	-1	10*	/
CN(C)S(=O)(=O)c1ccc2c(c1)C(=O)c1cc(S(=O)(=O)N(C)C)ccc1CC2	0	-1	-1
Cc1ccc(-n2cc(-c3ccccc3)c3c(N4CCN(C)CC4)ncnc32)cc1	42	-2	4
Clc1nnc(NC2CCCCC2)c(Cl)c1Cl	43*	0	1
Cc1ccc(/C=N/NC(=O)c2ccc3ccccc3c2)s1	0	11*	2
N#CC1=C(N)Oc2ccc3ccc(O)cc3c2C1c1cccnc1 (stereo not drawn)	0	2	5
CC(C)CC#Cc1ccc2c(c1)O[C@H](CN(C)Cc1cccc(F)c1)[C@@H](C)CN([C@@H](C)CO)S2(=O)=O	0	-4	/
CC(=O)Nc1nc(C(=O)O)cs1	43*	-2	2
COc1ccc(C(=O)c2ccc(OC)cc2OC)cc1	0	?	-5
C=CCn1c(SCc2ccc(Cl)cc2)nc2cc(C(=O)N3CCC(C(N)=O)CC3)ccc2c1=O	21*	1	0
CC1CC(C)CN(S(=O)(=O)N2CCCC(C(=O)NCc3ccccc3Cl)C2)C1 (stereo not drawn)	0	0	-7
CN(C)C(=O)C(=O)c1c(-c2ccccc2)cc2ccccn12	/	/	-4
C[C@@H]1CN([C@@H](C)CO)S(=O)(=O)c2ccc(C3=CCCC3)cc2O[C@H]1CN(C)C(=O)Nc1ccc2c(c1)OCO2	0	5	/
O=C(c1ccc(F)cc1)N1CCCCN2[C@@H](CO)[C@H](c3ccc(/C=C/c4ccccc4)cc3)[C@@H]2C1	-1	-4	/
Cc1ccc(S(=O)(=O)Oc2ccc(/C=N/N=C3/NC(=O)C(CC(=O)O)S3)cc2)cc1 (stereo not drawn)	0	1	-5
O=C(Nc1ccc(C(=O)O)cc1)Nc1cccc([N+](=O)[O-])c1	0	/	-1
CCCn1nc2cc(C(=O)NCc3ccc(OC(F)(F)F)cc3)ccc2c1OCC	43*	2	-4
Cc1cc(O)cc2c1C1CCC3(C)C(=O)CCC3C1C=C2 (stereo not drawn)	0	8.3*	2
CC(O)CNc1nc2sc3c(c2c(=O)n1CCc1ccccc1)CCCCC3 (stereo not drawn)	44*	-1	-1
Cc1ccc(NC(=O)CN2C(=O)N/C(=C/c3cc(C)n(-c4ccc(C(=O)O)cc4)c3C)C2=O)cc1	1	1	8
Cc1ccc(S(=O)(=O)N(C)C[C@H]2Oc3c(NC(=O)C4CC4)cccc3C(=O)N([C@H](C)CO)C[C@@H]2C)cc1	0	-1	/
Cc1cccc(NC(=O)CN2C(=O)N/C(=C/c3ccc(-c4cccc(C(=O)O)c4C)o3)C2=O)c1	43*	0	15
COc1ccc(CN(C)C[C@H]2OCCCC[C@@H](C)Oc3ccc(NS(=O)(=O)c4ccc(Cl)cc4)cc3C(=O)N([C@H](C)CO)C[C@H]2C)cc1	0	4	/
COc1cccc(CNC(=O)C[C@H]2C=C[C@H](NC(=O)C3CCC3)[C@@H](CO)O2)c1	/	-1	/
SMILES	FGF22 binding	CFTR F508del cor	Vif imaging
CCC(=O)N1[C@H](CN(CC)C(C)=O)[C@@H](c2ccc(-c3ccccc3)cc2)[C@@H]1CO	/	8.9*	/
COc1cc(S(=O)(=O)N2CCOCC2)ccc1NC(=O)COC(=O)/C=C/c1cc(OC)c(OC)c(OC)c1	43*	-1	-1
Cn1nc(C(C)(C)C)c([N+](=O)[O-])c1C(=O)N1CCOCC1	0	-2	6
C[C@@H]1CN([C@@H](C)CO)C(=O)Cc2cc(NC(=O)Nc3ccc(C(F)(F)F)cc3)ccc2O[C@@H]1CN(C)C(=O)Nc1ccc(F)cc1	1	4	/
COc1ccc(NC(=O)Nc2ccc3c(c2)[C@@H]2C[C@@H](CC(=O)N(C)C)O[C@@H](CO)[C@@H]2O3)cc1	0	2	/
CCS(=O)(=O)N1CCC2(CC1)CN(S(=O)(=O)c1cn(C)cn1)[C@@H](CO)c1[nH]c3cc(OC)ccc3c12	0	-1	/
COc1ccc(NC(=O)N2C[C@@H](O)COC[C@H]3O[C@@H](CC(=O)NC4Cc5ccccc5C4)CC[C@@H]32)cc1	0	2	/
N#Cc1c(C(F)(F)F)cc(-c2ccco2)nc1SCc1ccccn1	/	/	-4
